These results are taken from ChEMBL document CHEMBL1961873, “Compounds: GSK PKIS; Assays: Nanosyn kinase panel” (2012).

The target of assay [1] is T1, Serine/threonine-protein kinase TBK1 (Homo sapiens) (UniProt Q9UHD2).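 Note: values are mean inhibition of TBK1, screened as part of the GSK published kinase inhibitor set.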
T1 sequence (whole entry): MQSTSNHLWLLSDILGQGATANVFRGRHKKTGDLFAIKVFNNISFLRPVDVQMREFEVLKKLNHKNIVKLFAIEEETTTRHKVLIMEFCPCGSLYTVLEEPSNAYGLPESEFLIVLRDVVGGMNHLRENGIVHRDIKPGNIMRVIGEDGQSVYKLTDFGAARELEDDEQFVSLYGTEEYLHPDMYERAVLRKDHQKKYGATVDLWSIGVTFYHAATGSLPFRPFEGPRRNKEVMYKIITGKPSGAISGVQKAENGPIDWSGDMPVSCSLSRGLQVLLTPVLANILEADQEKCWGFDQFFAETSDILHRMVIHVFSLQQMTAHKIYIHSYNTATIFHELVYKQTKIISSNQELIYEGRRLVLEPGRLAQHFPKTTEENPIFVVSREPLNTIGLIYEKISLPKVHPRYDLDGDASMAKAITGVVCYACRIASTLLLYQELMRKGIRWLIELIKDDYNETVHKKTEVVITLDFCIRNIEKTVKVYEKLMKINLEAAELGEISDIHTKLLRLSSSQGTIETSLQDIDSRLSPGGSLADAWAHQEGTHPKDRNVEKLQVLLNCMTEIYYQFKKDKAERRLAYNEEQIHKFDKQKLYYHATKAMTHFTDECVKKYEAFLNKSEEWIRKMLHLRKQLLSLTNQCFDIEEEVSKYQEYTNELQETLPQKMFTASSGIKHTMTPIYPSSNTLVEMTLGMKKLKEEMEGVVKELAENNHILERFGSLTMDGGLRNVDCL
To be noted: at 1 µM.

Assay [2] concerns the target T2, Testis-specific serine/threonine-protein kinase 1 (Homo sapiens) (UniProt Q9BXA7).
T2 sequence (whole entry): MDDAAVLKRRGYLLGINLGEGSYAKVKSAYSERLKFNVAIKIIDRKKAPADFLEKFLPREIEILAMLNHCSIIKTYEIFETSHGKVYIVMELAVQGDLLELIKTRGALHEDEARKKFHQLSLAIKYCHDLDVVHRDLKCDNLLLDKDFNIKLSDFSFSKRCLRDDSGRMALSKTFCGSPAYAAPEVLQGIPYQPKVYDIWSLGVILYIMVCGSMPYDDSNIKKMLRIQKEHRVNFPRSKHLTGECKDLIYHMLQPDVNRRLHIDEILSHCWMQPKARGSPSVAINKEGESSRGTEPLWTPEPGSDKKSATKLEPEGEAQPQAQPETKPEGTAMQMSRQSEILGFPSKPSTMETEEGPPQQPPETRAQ
To be noted: at 0.1 µM.

The target of assay [3] is T2, Testis-specific serine/threonine-protein kinase 1 (Homo sapiens). As to conditions: at 1 µM.
In assay [4] the target is T3, Testis-specific serine/threonine-protein kinase 2 (Homo sapiens) (UniProt Q96PF2).
T3 sequence (whole entry): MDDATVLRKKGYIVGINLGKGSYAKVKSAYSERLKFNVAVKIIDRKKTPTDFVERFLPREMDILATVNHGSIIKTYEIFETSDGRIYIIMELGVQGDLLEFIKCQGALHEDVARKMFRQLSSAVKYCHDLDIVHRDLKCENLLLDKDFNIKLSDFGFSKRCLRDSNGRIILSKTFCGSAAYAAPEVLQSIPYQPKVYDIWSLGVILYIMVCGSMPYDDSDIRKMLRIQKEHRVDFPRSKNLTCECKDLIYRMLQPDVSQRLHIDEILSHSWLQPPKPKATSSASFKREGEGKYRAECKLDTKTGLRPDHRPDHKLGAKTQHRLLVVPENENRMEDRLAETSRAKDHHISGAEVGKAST
To be noted: at 0.1 µM.

Assay [5] concerns the target T3, Testis-specific serine/threonine-protein kinase 2 (Homo sapiens). To be noted: at 1 µM.
Assay [6] deals with Casein kinase I isoform alpha (Homo sapiens) (UniProt P48729). As to conditions: at 0.1 µM.
Assay [7] has the same target. To be noted: at 1 µM.
Assay [8] has as its target Casein kinase I isoform gamma-1 (Homo sapiens) (UniProt Q9HCP0). As to conditions: at 0.1 µM.
For assay [9] the target is unchanged. To be noted: at 1 µM.
Assay [10] addresses Casein kinase I isoform gamma-2 (Homo sapiens) (UniProt P78368). To be noted: at 0.1 µM.
Assay [11] shares this target. As to conditions: at 1 µM.
The target in assay [12] is Casein kinase I isoform gamma-3 (Homo sapiens) (UniProt Q9Y6M4). As to conditions: at 0.1 µM.
Assay [13] has the same target. To be noted: at 1 µM.
For assay [14], the target named is Cyclin-dependent kinase 1 (Homo sapiens) (UniProt P06493). As to conditions: at 0.1 µM.
For assay [15] the target is unchanged. To be noted: at 1 µM.
The target of assay [16] is Cyclin-dependent kinase 2 (Homo sapiens) (UniProt P24941). As to conditions: at 0.1 µM.
Assay [17] shares this target. As to conditions: at 1 µM.
Assay [18] shares this target. As to conditions: at 0.1 µM. The source holds these as a separate data set.
Assay [19] shares this target. As to conditions: at 1 µM. This is another data set of the same source.
In assay [20] the target is CDK3/Cyclin E (Homo sapiens) (UniProt P24864+Q00526). To be noted: at 0.1 µM.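 Note: reported percentages are mean inhibition values.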
Sequence of CDK3/Cyclin E (Homo sapiens) (P24864 whole entry, looked up): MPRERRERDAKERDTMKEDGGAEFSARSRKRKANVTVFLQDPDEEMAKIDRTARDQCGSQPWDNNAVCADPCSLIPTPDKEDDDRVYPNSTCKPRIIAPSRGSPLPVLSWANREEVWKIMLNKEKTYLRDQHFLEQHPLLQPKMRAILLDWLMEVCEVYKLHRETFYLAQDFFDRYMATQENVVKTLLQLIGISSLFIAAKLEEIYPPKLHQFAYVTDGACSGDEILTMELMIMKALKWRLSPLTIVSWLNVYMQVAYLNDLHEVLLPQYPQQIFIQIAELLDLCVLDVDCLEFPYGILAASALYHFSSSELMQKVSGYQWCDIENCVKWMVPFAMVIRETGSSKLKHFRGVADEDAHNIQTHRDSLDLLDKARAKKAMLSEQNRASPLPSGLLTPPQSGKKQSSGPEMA
Sequence of CDK3/Cyclin E (Homo sapiens) (Q00526 whole entry, looked up): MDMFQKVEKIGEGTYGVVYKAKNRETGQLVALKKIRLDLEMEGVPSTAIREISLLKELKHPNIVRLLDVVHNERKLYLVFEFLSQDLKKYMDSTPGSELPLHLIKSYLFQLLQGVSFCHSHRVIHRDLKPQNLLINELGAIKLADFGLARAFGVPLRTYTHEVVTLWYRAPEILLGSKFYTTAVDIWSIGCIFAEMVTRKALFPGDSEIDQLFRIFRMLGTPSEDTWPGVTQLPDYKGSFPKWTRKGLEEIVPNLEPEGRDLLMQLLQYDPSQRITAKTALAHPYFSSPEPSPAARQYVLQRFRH

Sequence of Casein kinase I isoform alpha (Homo sapiens) (P48729 2-337 limits assumed): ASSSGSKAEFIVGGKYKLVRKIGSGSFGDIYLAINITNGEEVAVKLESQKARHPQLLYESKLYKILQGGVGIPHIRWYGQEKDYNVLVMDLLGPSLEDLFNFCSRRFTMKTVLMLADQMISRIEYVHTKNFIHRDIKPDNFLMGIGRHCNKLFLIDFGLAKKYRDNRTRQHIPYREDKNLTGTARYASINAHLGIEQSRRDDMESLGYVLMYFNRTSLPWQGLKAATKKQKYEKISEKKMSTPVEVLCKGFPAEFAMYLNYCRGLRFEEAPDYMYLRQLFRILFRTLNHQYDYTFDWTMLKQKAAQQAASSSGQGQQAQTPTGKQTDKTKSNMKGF
Sequence of Cyclin-dependent kinase 1 (Homo sapiens) (P06493 whole entry, looked up): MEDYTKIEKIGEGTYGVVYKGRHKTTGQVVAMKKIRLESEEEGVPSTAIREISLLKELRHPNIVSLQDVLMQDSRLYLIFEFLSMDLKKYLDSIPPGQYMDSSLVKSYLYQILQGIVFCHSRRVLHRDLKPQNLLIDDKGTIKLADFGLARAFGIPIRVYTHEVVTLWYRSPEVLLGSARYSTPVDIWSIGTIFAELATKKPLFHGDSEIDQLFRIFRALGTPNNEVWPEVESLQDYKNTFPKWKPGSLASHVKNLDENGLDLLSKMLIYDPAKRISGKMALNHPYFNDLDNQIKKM
Sequence of Casein kinase I isoform gamma-3 (Homo sapiens) (Q9Y6M4 whole entry, looked up, canonical isoform): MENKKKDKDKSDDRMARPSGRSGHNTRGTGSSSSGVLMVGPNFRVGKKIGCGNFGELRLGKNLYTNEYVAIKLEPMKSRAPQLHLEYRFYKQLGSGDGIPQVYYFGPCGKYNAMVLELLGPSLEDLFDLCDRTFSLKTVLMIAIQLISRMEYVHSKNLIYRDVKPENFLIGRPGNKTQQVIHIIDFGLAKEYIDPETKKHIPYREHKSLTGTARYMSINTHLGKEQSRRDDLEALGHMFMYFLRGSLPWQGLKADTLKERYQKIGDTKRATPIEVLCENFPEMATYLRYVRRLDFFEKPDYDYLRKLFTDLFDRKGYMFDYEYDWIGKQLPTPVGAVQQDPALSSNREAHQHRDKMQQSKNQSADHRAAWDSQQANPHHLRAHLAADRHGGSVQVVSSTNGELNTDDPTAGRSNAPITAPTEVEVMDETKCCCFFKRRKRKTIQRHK
Sequence of Casein kinase I isoform gamma-1 (Homo sapiens) (Q9HCP0 whole entry, looked up, canonical isoform): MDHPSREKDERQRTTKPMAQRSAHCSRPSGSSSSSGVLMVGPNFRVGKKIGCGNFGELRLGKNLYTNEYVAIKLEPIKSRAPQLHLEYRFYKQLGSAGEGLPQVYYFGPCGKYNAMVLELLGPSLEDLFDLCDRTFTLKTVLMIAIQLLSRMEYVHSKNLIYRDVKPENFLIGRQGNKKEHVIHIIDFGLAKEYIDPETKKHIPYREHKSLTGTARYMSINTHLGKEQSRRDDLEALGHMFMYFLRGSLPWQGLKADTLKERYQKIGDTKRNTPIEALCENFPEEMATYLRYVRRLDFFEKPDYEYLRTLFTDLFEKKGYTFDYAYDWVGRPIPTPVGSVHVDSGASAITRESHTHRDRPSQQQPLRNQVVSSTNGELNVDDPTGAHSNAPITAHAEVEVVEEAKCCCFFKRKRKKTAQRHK
Sequence of Casein kinase I isoform gamma-2 (Homo sapiens) (P78368 whole entry, looked up, canonical isoform): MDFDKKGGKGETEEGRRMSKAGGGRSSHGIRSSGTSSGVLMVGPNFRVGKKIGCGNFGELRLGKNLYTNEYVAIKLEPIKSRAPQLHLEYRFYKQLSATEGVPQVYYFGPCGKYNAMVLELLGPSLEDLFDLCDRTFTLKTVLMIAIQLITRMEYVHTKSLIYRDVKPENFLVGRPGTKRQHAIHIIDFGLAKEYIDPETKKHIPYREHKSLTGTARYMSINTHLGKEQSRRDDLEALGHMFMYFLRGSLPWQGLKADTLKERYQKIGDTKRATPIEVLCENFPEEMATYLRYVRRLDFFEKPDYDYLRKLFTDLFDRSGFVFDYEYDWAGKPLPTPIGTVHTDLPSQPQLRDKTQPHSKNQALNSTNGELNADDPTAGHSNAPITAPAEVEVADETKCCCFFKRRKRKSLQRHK

A word on the inhibition: it is the change of the read-out against control, counted positive when it falls. In the case of `Cc1ccc(NC(=O)c2ccnc(N3CCCC3)c2)cc1-c1ccc(C(=O)NCC2CC2)cc1`, the inhibition stood at 8.32% in assay [1]; 3.77% in assay [2]; 3.59% in assay [3]; 1.08% in assay [4]; 1.39% in assay [5]; 5.28% in assay [6]. For the same compound, the inhibition was 2.01% in [7]; 0.99% in [8]; 3.3% in assay [9]; -0.87% in assay [10]; 2.39% in assay [11]; 0.96% in assay [12]. Also, the inhibition in assay [13] is 2.49%; in assay [14], -0.58%; in [15], 2.14%; in [16], -0.92%; in [17] it was 2.88%; in [18], 6.57%. The inhibition came to 6.44% in [19] and 9.73% in assay [20].
As to `CC1=C(C(=O)Nc2ccc3[nH]ncc3c2)C(c2ccc(Cl)c(Cl)c2)CC(=O)N1` (stereo not given), the inhibition in assay [1] was 0.46%; in assay [2], 2.84%; in [3] it was -0.6%; in assay [4], 1.93%; in [5] it was -1.29%; in assay [6], -1.74%. The inhibition in assay [7] was 1.97%; in [8], 0.83%; in assay [9] it was 1.68%; in assay [10], 0.32%; in assay [11], 1.4%; in [12], -0.44%. Also, the inhibition was 1.59% in [13]; -0.56% in [14]; -1.08% in [15]; 0.45% in [16]; 4.04% in [17]; -0.59% in assay [18]. In addition, the values for the inhibition in [19] and in assay [20] were 3.25% and -0.69%, respectively.
Take `O=C1Nc2ccc(C(=O)c3ccco3)cc2C1=Cc1cc(Cl)c(O)c(Cl)c1`: the inhibition in [1] is 40.7%; in assay [2], 1.18%; in assay [3] it was 3.77%; in [4] it was 1.82%; in assay [5], 1.41%; in assay [6] it was -0.89%. For the same compound, the inhibition in assay [7] was determined as 5.16%; in assay [8], 2.49%; in assay [9], 4.24%; in assay [10] it was 1.66%; in [11] it was 5.46%; in assay [12], 1.18%. The inhibition in [13] turned out to be 6.13%; in [14] it was 2.24%; in assay [15], 7.36%; in assay [16], 2.59%; in assay [17], 19.3%; in assay [18] it was 4.71%. Besides, the inhibition was 15.7% in assay [19] and 0.83% in [20].
In the case of `Fc1cccc(COc2ccc(Nc3ncnc4cc(-c5ccc[nH]5)sc34)cc2Cl)c1`, the inhibition was found to be 3.65% in assay [1]; 2.48% in [2]; 2.76% in [3]; 1.09% in assay [4]; 2.13% in assay [5]; 0.63% in assay [6]. In addition, the inhibition in assay [7] is 0.84%; in [8] it was -1.43%; in [9], -0.95%; in [10] it was -1.97%; in [11], -1.46%; in assay [12] it was -2.89%. The inhibition in assay [13] was -1.56%; in assay [14] it was -1.89%; in assay [15], 1.88%; in [16], -1.97%; in assay [17], -1.57%; in assay [18], -0.46%. The inhibition in assay [19] worked out at 2.07%; in assay [20], 3.58%.
Consider `Cc1ccc(C(=O)NC2CCCCC2)cc1-c1ccc(C(=O)NCC2CC2)cc1`, for which the inhibition in [1] is 3.86%; in assay [2] it was 1.44%; in assay [3], -1.51%; in assay [4] it was -0.17%; in assay [5] it was -1.47%; in [6], 4.32%. For the same compound, the inhibition in assay [7] was found to be 3.89%; in [8], 1.72%; in [9] it was 2.66%; in [10], 0.35%; in assay [11], 2.68%; in assay [12], 2.21%. In addition, the inhibition amounted to 2.73% in assay [13]; 0.67% in assay [14]; 0.28% in assay [15]; 0.88% in assay [16]; 7.52% in assay [17]; 2.63% in assay [18]. The figures for the inhibition in assay [19] and in assay [20] were 3.98% and 2.34%, respectively.
For the compound `CCn1c(-c2nonc2N)nc2ccncc21`, the inhibition in [1] was 1.82%; in assay [2], 2.36%; in [3], 1.75%; in assay [4], 0.59%; in assay [5], -0.93%; in assay [6], 0.34%. Moreover, the inhibition was 1.43% in assay [7]; 0.65% in assay [8]; -0.84% in assay [9]; 0.24% in assay [10]; 0.81% in assay [11]; -0.09% in [12]. The inhibition was 1.21% in assay [13]; 0.77% in assay [14]; 1.88% in assay [15]; 1.3% in assay [16]; 4.47% in assay [17]; 1.11% in [18]. In addition, the results for the inhibition in [19] and in [20] were 4.8% and 2.26%, respectively.
